From PubChem BioAssay
Unmarked numbers belong to inactive results. For some assays here: Measured potencies and affinities stand elsewhere. Active and inactive are the calls of the source. Unless noted, no rule for the calls is given here.

How the values were obtained:
[1] = antimalarial activity against Dd2 strain (AID 2302;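 active = growth inhibition above 50% at the single 2 µM test dose, taken to imply half-maximal potency below 2 µM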;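 also: 0% = DMSO untreated growth and 100% = chloroquine plus artemisinin killed control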); conditions: P. falciparum Dd2 in RBCs, LDH growth readout, 72 h; at 2 µM; stronger effect = higher value
[2] = human hepatoma cell viability loss – ATP luminescence, cytotoxicity control for P. falciparum antimalarial project, primary screen (AID 2303;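 active = inhibition above 50%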;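 also: 0% = DMSO wells and 100% = digitonin-killed cells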); conditions: HepG2 viability, 24-48 h, at 10 µM, stronger effect = higher value
[3] = molecular target: L-lactate dehydrogenase (Plasmodium falciparum (isolate CDC / Honduras)) (UniProt Q27743); assay: PfLDH activity inhibition – cell lysate, 3D7 strain, counter-screen for P. falciparum growth inhibition project (AID 2304);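 also: 0% = vehicle and 100% = reference inhibitor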; conditions: P. falciparum 3D7 crude extract, LDH APAD/NBT absorbance; at 2 µM; stronger effect = higher value
Chain of L-lactate dehydrogenase (Plasmodium falciparum (isolate CDC / Honduras)) (Q27743 whole entry, looked up): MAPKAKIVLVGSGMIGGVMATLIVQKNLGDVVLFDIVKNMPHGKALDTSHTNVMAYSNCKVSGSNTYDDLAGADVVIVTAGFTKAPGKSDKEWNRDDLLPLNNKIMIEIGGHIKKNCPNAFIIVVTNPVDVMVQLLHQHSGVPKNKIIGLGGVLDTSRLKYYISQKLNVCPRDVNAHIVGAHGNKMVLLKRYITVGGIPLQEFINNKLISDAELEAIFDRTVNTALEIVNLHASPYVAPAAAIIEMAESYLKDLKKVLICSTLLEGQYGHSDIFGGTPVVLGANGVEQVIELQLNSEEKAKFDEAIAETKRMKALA

[4] = inhibition of 3D7 malaria parasite growth – strain 3D7 (AID 2306);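 also: 0% = DMSO wells and 100% = chloroquine plus artemisinin control wells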; conditions: P. falciparum 3D7 erythrocytic growth, LDH absorbance, 72 h; at 2 µM; stronger effect = higher value
[5] = molecular target: Calcium-dependent protein kinase 1 (Plasmodium falciparum (isolate 3D7)) (UniProt P62344); assay: PfCDPK1 kinase inhibitors, biochemical, TCAMS library (AID 1159585; cut-off not given, nearly all actives have IC50 up to about 0.98 µM;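 also: inhibitors leave more ATP so luminescence rises with inhibition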); conditions: recombinant PfCDPK1, Kinase-Glo ATP depletion luminescence
Chain of Calcium-dependent protein kinase 1 (Plasmodium falciparum (isolate 3D7)) (P62344 whole entry, looked up): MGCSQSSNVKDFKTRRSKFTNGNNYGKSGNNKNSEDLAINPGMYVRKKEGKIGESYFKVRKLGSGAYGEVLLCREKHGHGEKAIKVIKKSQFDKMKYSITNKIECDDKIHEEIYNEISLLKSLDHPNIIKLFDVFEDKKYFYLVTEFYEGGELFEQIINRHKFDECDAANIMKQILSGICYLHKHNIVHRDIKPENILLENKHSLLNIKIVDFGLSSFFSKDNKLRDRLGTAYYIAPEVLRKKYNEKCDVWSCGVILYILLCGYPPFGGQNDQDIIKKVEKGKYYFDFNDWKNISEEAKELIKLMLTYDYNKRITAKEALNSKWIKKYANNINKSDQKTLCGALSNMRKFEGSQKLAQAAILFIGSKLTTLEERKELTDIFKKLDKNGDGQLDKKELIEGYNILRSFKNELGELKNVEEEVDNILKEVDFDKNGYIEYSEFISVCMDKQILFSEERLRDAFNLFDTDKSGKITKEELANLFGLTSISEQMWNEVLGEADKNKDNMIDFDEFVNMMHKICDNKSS

[6] = molecular target: Plasmodium falciparum protein kinase 6 (PK6, PF3D7_1337100) (UniProt Q8IDW1); assay: PfPK6 kinase inhibitors, biochemical, TCAMS library (AID 1159586); conditions: recombinant PfPK6, Kinase-Glo ATP depletion luminescence
Chain of Plasmodium falciparum protein kinase 6 (PK6, PF3D7_1337100) (Q8IDW1 1-305): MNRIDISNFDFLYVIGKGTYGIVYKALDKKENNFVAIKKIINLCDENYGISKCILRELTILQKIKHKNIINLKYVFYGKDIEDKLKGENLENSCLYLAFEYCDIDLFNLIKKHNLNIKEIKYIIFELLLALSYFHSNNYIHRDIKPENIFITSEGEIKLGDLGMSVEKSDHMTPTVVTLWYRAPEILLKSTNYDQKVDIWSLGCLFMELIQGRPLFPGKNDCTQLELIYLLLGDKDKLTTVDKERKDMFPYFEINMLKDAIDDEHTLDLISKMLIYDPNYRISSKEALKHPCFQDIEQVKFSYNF

[7] = molecular target: Protein kinase 7 (PK7), Plasmodium falciparum 3D7 (PF3D7_0213400) (UniProt Q7YTF7); assay: inhibition of Plasmodium PK7 catalytic activity – biochemical, TCAMS antimalarial set, Kinase-Glo luminescence (AID 1159587); conditions: recombinant PfPK7, Kinase-Glo ATP depletion luminescence
Chain of Protein kinase 7 (PK7), Plasmodium falciparum 3D7 (PF3D7_0213400) (Q7YTF7 1-343): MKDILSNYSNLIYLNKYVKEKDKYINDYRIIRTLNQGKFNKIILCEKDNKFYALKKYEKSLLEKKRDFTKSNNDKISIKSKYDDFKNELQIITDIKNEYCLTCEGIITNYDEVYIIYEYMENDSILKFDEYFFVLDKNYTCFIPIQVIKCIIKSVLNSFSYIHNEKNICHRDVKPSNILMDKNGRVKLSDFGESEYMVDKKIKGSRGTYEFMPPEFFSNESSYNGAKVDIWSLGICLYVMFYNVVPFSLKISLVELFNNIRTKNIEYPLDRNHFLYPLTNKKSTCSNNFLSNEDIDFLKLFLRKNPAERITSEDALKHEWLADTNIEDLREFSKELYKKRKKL

[8] = molecular target: Calcium-dependent protein kinase 4 (Plasmodium falciparum (isolate 3D7)) (UniProt Q8IBS5); assay: PfCDPK4 kinase inhibitors, biochemical, TCAMS library (AID 1159588; cut-off not given, nearly all actives have IC50 up to about 0.91 µM); conditions: recombinant PfCDPK4, Kinase-Glo ATP depletion luminescence
Chain of Calcium-dependent protein kinase 4 (Plasmodium falciparum (isolate 3D7)) (Q8IBS5 whole entry, looked up): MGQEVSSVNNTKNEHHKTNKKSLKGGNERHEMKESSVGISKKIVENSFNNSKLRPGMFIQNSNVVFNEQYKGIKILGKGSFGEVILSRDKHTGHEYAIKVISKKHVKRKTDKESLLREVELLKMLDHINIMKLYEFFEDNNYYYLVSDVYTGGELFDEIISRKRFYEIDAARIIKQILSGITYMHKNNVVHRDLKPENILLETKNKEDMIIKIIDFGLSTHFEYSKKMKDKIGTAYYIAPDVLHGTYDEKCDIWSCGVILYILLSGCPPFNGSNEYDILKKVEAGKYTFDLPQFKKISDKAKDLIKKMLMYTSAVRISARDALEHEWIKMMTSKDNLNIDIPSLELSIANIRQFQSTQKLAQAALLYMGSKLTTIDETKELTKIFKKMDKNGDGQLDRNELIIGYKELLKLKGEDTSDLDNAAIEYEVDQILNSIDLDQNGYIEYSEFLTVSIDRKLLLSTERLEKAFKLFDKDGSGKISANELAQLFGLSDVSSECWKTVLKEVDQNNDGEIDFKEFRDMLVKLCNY

SMILES | growth inhibition [1] | inhibition [2] | inhibition [3] [%] | growth inhibition [4] | outcome [5] | outcome [6] | outcome [7] | outcome [8]
CC(C)N(C(=O)CSc1nc2cc(Cl)ccc2c(=O)n1Cc1ccccc1)C(C)C | 97% (active) | -14% | -5 | 100% (active) | inactive | inactive | inactive | inactive
O=C1Nc2cccc3c2C1(CCCCN1CCC(c2c(-c4ccccc4)[nH]c4ccccc24)CC1)CCC3 (stereo not given) | 33% | 18% | -1 | 84% (active) | inactive | inactive | inactive | inactive
Oc1ccccc1CCNCC1CCc2ccccc2C1 (stereo not given) | 98% (active) | 37% | 0 | 98% (active) | inactive | inactive | inactive | inactive
CC[C@H](NC(=O)c1ccc(NC(=O)OC(C)(C)C)cc1)C(=O)N[C@@H](CO)C(=O)NCCCCc1ccccc1 | 94% (active) | -6% | 1 | 98% (active) | inactive | inactive | inactive | inactive
CN1CCN(c2cc(NC(=O)c3ccc(-c4ccc(Cl)cc4)cc3)ccc2Cl)CC1 | 33% | 30% | -2 | 99% (active) | inactive | inactive | inactive | inactive
COc1ccccc1-c1csc(C(=O)NCC2CCN(Cc3ccc(C(C)C)cc3)C2)c1 (stereo not given) | 6% | 24% | 1 | 81% (active) | inactive | inactive | inactive | inactive
CCc1cn2c3c(cc(C(=O)N[C@@H](Cc4ccccc4)[C@H](O)CNC4CCCCC4)cc13)N(CC)S(=O)(=O)CC2 | 98% (active) | 8% | -5 | 98% (active) | inactive | inactive | inactive | inactive
O=C(NCc1ccc(Cl)c(Cl)c1)c1cc(CNC2CCNCC2)ccc1O | 2% | 2% | 4 | 82% (active) | inactive | inactive | inactive | inactive
CCOC(=O)c1c(C)noc1Nc1ccc(OC)cc1 | -6% | -1% | -6 | 99% (active) | inactive | inactive | inactive | inactive
Cc1cccc(C(=O)NC(NC(=S)Nc2ccc([N+](=O)[O-])cc2)C(Cl)(Cl)Cl)c1 (stereo not given) | 66% (active) | 14% | -2 | 96% (active) | inactive | inactive | inactive | inactive
O=C(Nc1cccc(-c2nn3ccccc3c2-c2ccnc(Nc3ccccc3)n2)c1)c1c(F)cccc1F | 98% (active) | 69% (active) | -6 | 98% (active) | inactive | inactive | inactive | inactive
O=C(Nc1ccc(N2CCCN(Cc3cccc(F)c3)CC2)cc1)c1ccccc1 | 95% (active) | 25% | -4 | 95% (active) | inactive | inactive | inactive | inactive
O=C(/C=C/c1ccc(Cl)cc1)NCCCCCN1CCC(C(=O)Nc2cccc(Cl)c2)CC1 | -6% | 22% | -8 | 97% (active) | inactive | inactive | inactive | inactive
NC(=O)c1ccc(-c2ccc3ccnc(N)c3c2)cc1 | 98% (active) | 56% (active) | -2 | 101% (active) | inactive | inactive | inactive | inactive
CC(C)CCNc1nc2ccccc2nc1Nc1cccc(C(F)(F)F)c1 | 99% (active) | 12% | 1 | 98% (active) | inactive | inactive | inactive | inactive
O=C(Nc1cccc(-c2csc(-c3nc4ccccc4[nH]3)c2)c1)c1ccoc1 | 67% (active) | 36% | 1 | 96% (active) | inactive | inactive | inactive | inactive
CCOc1ccc(-c2nc(NC(=O)Cc3cccc(OC)c3)sc2C)cc1 | 28% | 15% | 3 | 97% (active) | inactive | inactive | inactive | inactive
COc1ccc2c(c1)ncn2-c1cc(OCc2ccncc2Br)c(C(N)=O)s1 | 50% (active) | 14% | -2 | 95% (active) | inactive | inactive | inactive | inactive
COc1ccc2nccc([C@H](O)CN3CCC(NCc4cc(C)c5c(c4)OCCO5)CC3)c2n1 | 35% | 12% | 3 | 96% (active) | inactive | inactive | inactive | inactive
COc1ccc2nccc([C@@H](O)CN3CCC(NCc4nc5ccccc5[nH]4)CC3)c2c1 | 2% | 41% | 4 | 92% (active) | inactive | inactive | inactive | inactive

SMILES | growth inhibition [1] | inhibition [2] | inhibition [3] [%] | growth inhibition [4] | outcome [5] | outcome [6] | outcome [7] | outcome [8]
Cc1cc(N[C@@H](Cc2ccccc2)C(=O)Nc2ccccc2)nc(NCCc2ccccn2)n1 | 50% (active) | -3% | -1 | 97% (active) | inactive | inactive | inactive | inactive
CC(=O)Nc1cccc(C(=O)Nc2cccc(-c3ccc(-c4nc5ccc(F)cc5[nH]4)cc3)c2)c1 | 9% | 60% (active) | 5 | 95% (active) | inactive | inactive | inactive | inactive
CCCCn1c(C(C)Oc2ccc(Cl)cc2Cl)nc2cc(S(N)(=O)=O)ccc21 (stereo not given) | 45% | 24% | -2 | 94% (active) | inactive | inactive | inactive | inactive
Nc1c(Cl)cc(C(O)CNCCCCCOCCc2ccc3ccccc3n2)cc1Cl (stereo not given) | 97% (active) | 9% | -1 | 98% (active) | inactive | inactive | inactive | inactive
CC1CCCCN1CCCNc1nc(NCc2ccccc2)c2ccccc2n1 (stereo not given) | 14% | 24% | 0 | 95% (active) | inactive | inactive | inactive | inactive
CCCc1cc(N2CCC(N(CC)CC)C2)nc(Nc2ccc(OC)cc2)n1 (stereo not given) | 4% | 9% | 4 | 90% (active) | inactive | inactive | inactive | inactive
CC1(C)N=C(N)N=C(N)N1OCCCSc1ccccc1 | 94% (active) | 69% (active) | 0 | 93% (active) | inactive | inactive | inactive | inactive
O=C(N[C@@H](Cc1ccccc1)[C@H](O)CNCCC(F)(F)F)c1cccc(OCC2CC2)c1 | 95% (active) | 0% | -1 | 98% (active) | inactive | inactive | inactive | inactive
CCCCCCN1CCN(Cc2cccc(NC(=O)c3cccc(OCC)c3)c2)CC1 | 48% | 65% (active) | 0 | 85% (active) | inactive | inactive | inactive | inactive
NC1=NC(CCc2ccccc2)N(c2ccccc2)C(N)=N1 (stereo not given) | 15% | 1% | -9 | 94% (active) | inactive | inactive | inactive | inactive
CCc1ccc(NC(=O)c2ccc(CN3CCCN(Cc4cccs4)CC3)cc2)cc1 | -1% | 57% (active) | 0 | 87% (active) | inactive | inactive | inactive | inactive
CN1CCN(Cc2cccc(-c3ccc4c(Nc5ccc(Oc6ccccc6)cc5)ccnc4c3)c2)CC1 | 100% (active) | 41% | 6 | 101% (active) | inactive | inactive | inactive | inactive
Cc1ccc(S(=O)(=O)n2cc(-c3ccnc(N)c3)c3cc(Br)cnc32)cc1 | 31% | 8% | 1 | 98% (active) | inactive | inactive | inactive | inactive
CCCCCCN(CCCCCC)CCCCNc1c2ccc(Cl)cc2nc2ccc(OC)cc12 | 94% (active) | 65% (active) | 1 | 100% (active) | inactive | inactive | inactive | inactive
O=C(Nc1ccc(C(=O)Nc2ccc(C3=NCCN3)cc2)cc1)Nc1ccc(C2=NCCN2)cc1 | 95% (active) | -8% | -7 | 94% (active) | inactive | inactive | inactive | inactive
CCc1ccc(CN2CCC(NC(=O)c3cc(-c4ccc(N(C)C)cc4)cs3)C2)cc1 (stereo not given) | 7% | 29% | 3 | 90% (active) | inactive | inactive | inactive | inactive
O=C(NCCN1CCOCC1)c1csc(C2CCCN(C(=O)c3ccc(O)c(-c4cc(Cl)cc(Cl)c4)c3)C2)n1 (stereo not given) | 50% (active) | 12% | 6 | 97% (active) | inactive | inactive | inactive | inactive
O=C(Nc1ccc(C(=O)OCC(c2ccccc2)c2ccccc2)cc1)N[C@@H](Cc1ccc(O)cc1)C(=O)NC1CCN(Cc2ccc(O)cc2)C1 (stereo not given in full) | -4% | -9% | 1 | 96% (active) | inactive | inactive | inactive | inactive
OC1(c2ccccc2)CCN(Cc2cccc(-c3c[nH]c4nc(NC5CCCC5)ncc34)c2)C1 (stereo not given) | 31% | 42% | -1 | 92% (active) | inactive | inactive | inactive | inactive
Cc1cccc(CNc2nc(C)cc(N[C@@H](Cc3ccccc3)C(=O)NCCc3ccccc3)n2)c1 | 85% (active) | 24% | 2 | 99% (active) | inactive | inactive | inactive | inactive
